Assay [1] relates to MDA-MB-231. The experiment in a line: cell viability relative to vehicle unstimulated control (fraction); higher = more viable cells. The conditions noted are these: pre-treatment time: 18 h then 24 h IFNg/TNF.
Assay [2] concerns MDA-MB-231. The experiment in a line: kynurenine production, fold change vs DMSO IFNg/TNF control; higher = more kynurenine produced (less inhibition). The conditions noted are these: pre-treatment time: 18 h then 24 h IFNg/TNF. The gist of the method:
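After trichloroacetic acid and p-dimethylaminobenzaldehyde treatment, supernatants were read at 492 nm, with 0–100 μM standards. These came from MDA-MB-231 cells (7 × 10^4/well, 96-well plates) pre-treated 18 h with natural products in 0.1% DMSO and then exposed 24 h to IFNγ (1 U/ml) and TNF (6.25 ng/ml) at 37°C. Values for kynurenine production are fold changes over same-plate cytokine-stimulated vehicle wells, averaged over duplicate plates in the first screening round.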

Structures are written as SMILES. ± gives the standard deviation of the averaged measurements.
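For cell viability relative to vehicle unstimulated control in this document: viability of the cells left after supernatant collection, read with Deep Blue dye added for 4 h, as absorbance at 570 nm minus 600 nm.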

On to `CC(C)=CCC[C@@](C)(O)[C@H]1CC[C@]2(C)[C@@H]1[C@H](O)C[C@@H]1[C@@]3(C)CC[C@H](O[C@@H]4O[C@H](CO)[C@@H](O)[C@H](O)[C@H]4O[C@@H]4O[C@H](CO)[C@@H](O)[C@H](O)[C@H]4O[C@@H]4OC[C@@H](O)[C@H](O)[C@H]4O)C(C)(C)[C@@H]3CC[C@]12C` [Notoginsenoside Ft1] (compound dose: 2 uM), for which the cell viability in the assay on MDA-MB-231 [1] came to 0.899 ± 0.026. For the same compound, the kynurenine production in the assay on MDA-MB-231 [2] was 0.86 ± 0.16.

As to `C[C@H](C[C@H](O)[C@H]1OC1(C)C)C1=C2C[C@H](O)[C@H]3[C@@]4(C)CCC(=O)C(C)(C)[C@@H]4CC[C@]3(C)[C@@]2(C)CC1` [Alisol B] (compound dose: 10 uM), the cell viability in the assay with MDA-MB-231 [1] stood at 0.865 ± 0.13. Further, the kynurenine production in the assay on MDA-MB-231 [2] was determined as 1.0307 ± 0.00045.

Turning to `CC(=O)OC(CC12C3C(C(C)C)CCC1(C)C1CCC4(CCCC42)N3C1)C(=O)C1(C)COC2(C)CCC1O2` (stereo not given) [Daphniphylline] (compound dose: 10 uM), the cell viability with MDA-MB-231 [1] was 1.01 ± 0.027. Further, in the assay with MDA-MB-231 [2], the kynurenine production was determined as 0.75 ± 0.079.

As for `C[C@H]1[C@H](OC(=O)CCC(=O)O)O[C@@H]2O[C@@]3(C)CC[C@H]4[C@H](C)CC[C@@H]1[C@@]24OO3` [Artesunate] (compound dose: 10 uM), the cell viability in the assay on MDA-MB-231 [1] worked out at 0.909 ± 0.13. In the assay with MDA-MB-231 [2], the kynurenine production stood at 0.421 ± 0.04.

With `C[C@H]1[C@H](C)CC[C@]2(C(=O)O)CC[C@]3(C)C(=CC[C@@H]4[C@@]5(C)C[C@@H](O)[C@H](O)[C@@](C)(CO)[C@@H]5[C@H](O)C[C@]43C)[C@H]12` [Madecassic acid] (compound dose: 10 uM), the cell viability in the assay on MDA-MB-231 [1] amounted to 0.899 ± 0.14. Moreover, in the assay on MDA-MB-231 [2], the kynurenine production is 0.839 ± 0.093.

Regarding `CC(C)=CCC/C(C)=C/C=O` [Citral] (compound dose: 10 uM), the cell viability in the assay on MDA-MB-231 [1] was determined as 0.922 ± 0.019. For the same compound, the kynurenine production in the assay on MDA-MB-231 [2] is 0.864 ± 0.074.

For `COc1cc2c(cc1O)C(Cc1ccc(O)cc1)NCC2` (stereo not given) [Coclaurine] (compound dose: 10 uM), in the assay with MDA-MB-231 [1], the cell viability is 0.988 ± 0.044. Moreover, in the assay on MDA-MB-231 [2], the kynurenine production came out at 1.04 ± 0.062.

With `C=C1CCC[C@]2(C)C[C@@H]3OC(=O)C(C)=C3C[C@@H]12` [Atractylenolide II] (compound dose: 10 uM), the cell viability in the assay on MDA-MB-231 [1] came to 1.03 ± 0.018. Further, in the assay with MDA-MB-231 [2], the kynurenine production came to 1.06 ± 0.041.

Turning to `C[C@@H]1O[C@@H](O[C@H]2[C@H](O[C@H]3CC[C@@]4(C)[C@@H](CC[C@]5(C)[C@@H]4CC=C4[C@@H]6CC(C)(C)CC[C@]6(C(=O)O)CC[C@]45C)[C@]3(C)CO)OC[C@H](O)[C@@H]2O)[C@H](O)[C@H](O)[C@H]1O` [alpha-Hederin] (compound dose: 10 uM), the cell viability with MDA-MB-231 [1] came to 0.932 ± 0.067. Besides, the kynurenine production with MDA-MB-231 [2] is 0.875 ± 0.14.

Regarding `C=C1[C@H](OC(=O)c2cccnc2)C[C@H]2[C@@H](/C=C(\C)C(=O)[C@@]3(OC(C)=O)C[C@H](C)[C@H](OC(=O)c4ccccc4)[C@@H]3[C@H]1OC(C)=O)C2(C)C` [Euphorbia factor L9] (compound dose: 10 uM), the cell viability in the assay on MDA-MB-231 [1] amounted to 1.07 ± 0.095. Moreover, the kynurenine production in the assay with MDA-MB-231 [2] was determined as 0.226 ± 0.028.

For the compound `C[C@@H]1O[C@@H](O[C@@H]2[C@@H](O)[C@H](O[C@H]3CC[C@]4(C)[C@H]5CC=C6[C@@H]7CC(C)(C)CC[C@]7(C(=O)O[C@@H]7O[C@H](CO)[C@@H](O)[C@H](O)[C@H]7O)CC[C@@]6(C)[C@]5(C)CC[C@H]4C3(C)C)O[C@H](C(=O)O)[C@H]2O)[C@H](O)[C@H](O)[C@H]1O` (compound dose: 10 uM), in the assay with MDA-MB-231 [1], the cell viability is 0.941 ± 0.015. In addition, the kynurenine production in the assay with MDA-MB-231 [2] was 0.932 ± 0.11.

For the compound `CC1OC(OC2C(OC3CCC4(C)C(CCC5(C)C4CC=C4C6CC(C)(C)CCC6(C(=O)OC6OC(COC7OC(CO)C(O)C(O)C7O)C(O)C(O)C6O)CCC45C)C3(C)CO)OCC(O)C2O)C(O)C(O)C1O` (stereo not given) [Dipsacoside B] (compound dose: 10 uM), the cell viability with MDA-MB-231 [1] was determined as 0.976 ± 0.042. Moreover, the kynurenine production with MDA-MB-231 [2] came to 0.861 ± 0.32.

Take `CC1OC2OC3C(OCC(O)C3O)OC(=O)C34CCC(C)(C)CC3C3=CCC5C6(C)CC(O)C(OC7OC(CO)C(O)C(O)C7OC7OCC(OC(=O)CC(C)(O)CC(=O)OC1C(OC1OCC(O)C(O)C1O)C2O)C(O)C7O)C(C)(CO)C6CCC5(C)C3(C)CC4O` (stereo not given) [Tubeimoside II] (compound dose: 10 uM): in the assay with MDA-MB-231 [1], the cell viability worked out at 0.387 ± 0.0057. Also, the kynurenine production in the assay on MDA-MB-231 [2] came out at 0.21 ± 0.0034.

Take `C=C1[C@H](OC(=O)/C=C(\C)CC)C[C@@H](C(C)C)[C@@H]2[C@@H]([C@@H](C)OC(C)=O)C(=O)C[C@@H]12` [Tussilagone] (compound dose: 10 uM): in the assay with MDA-MB-231 [1], the cell viability came out at 1.01 ± 0.034. Further, the kynurenine production with MDA-MB-231 [2] was 1.0216 ± 0.00014.

Take `C[C@H](CC[C@@H](O[C@@H]1O[C@H](CO[C@@H]2O[C@H](CO)[C@@H](O)[C@H](O)[C@H]2O)[C@@H](O)[C@H](O)[C@H]1O[C@@H]1O[C@H](CO)[C@@H](O)[C@H](O)[C@H]1O)C(C)(C)O)[C@H]1CC[C@@]2(C)[C@@H]3CC=C4[C@@H](CC[C@H](O[C@@H]5O[C@H](CO)[C@@H](O)[C@H](O)[C@H]5O)C4(C)C)[C@]3(C)[C@H](O)C[C@]12C` [Siamenoside I] (compound dose: 10 uM): in the assay with MDA-MB-231 [1], the cell viability is 1.14 ± 0.34. Further, in the assay on MDA-MB-231 [2], the kynurenine production turned out to be 1.1 ± 0.063.

The values are drawn from the supplement of paper PMC13094657.
